Source: PubChem BioAssay
Shown are actives, neighbours in structure and some others; about 4.3% of the full set was active somewhere.
esBAF inh – blocks esBAF chromatin remodeling in mouse ES cells | Bmi1-luciferase knock-in reporter, 24 h; 100% = twice the neutral-well signal | reporter increase, % at 12.5 µM | 350,000 compounds, 2% hits | AID 602393; in the data active means activation above about 40%; inconclusive means no clear call, values can overlap the other calls;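 further: a rise in the Bmi1 reporter signal indicates esBAF inhibition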
MITF TRPM1 HTS – activators of MITF-driven TRPM1 promoter activity in SK-MEL-5 cells; SK-MEL-5 TRPM1-promoter luciferase, 24 h; % of positive control, neutral wells = 0; 300,000 compounds, 0.75% hits; activation, % at 12.5 µM;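 active means mean activation of at least 80% with every replicate also reaching 80%; inconclusive means mean reaches 80% but some replicate falls short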
SMARCA2 act – increases SMARCA2 function in MMTV reporter cells; MG213 cells, MMTV-luciferase reporter, dexamethasone, overnight; AID 652017; 370,000 compounds, 1% hits; activation, % at 9.1 µM; in the data active means activation above about 7.8%
Wnt bcat act – activators of Wnt/beta-catenin signaling. Wnt/beta-catenin reporter cell assay, activator, plate reader. activation, % at 9.35 µM. 300,000 compounds, 1.2% hits. AID 743398; in the data active means activation above about 30%, passing the limit was not always enough; inconclusive means no clear call, values can overlap the other calls
FGF22 binding – FGF22 (human) thermal shift binding | Q9HCT0 | recombinant FGF22 thermal shift, SYPRO orange fluorescence; percent of sucrose octasulfate shift, DMSO zero | activity (Tm shift, normalised), % at 9.99 µM | 340,000 compounds, 1.5% hits | AID 651658;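 active means mean Tm shift, scaled 0 neutral to 100 positive control, at about 1.3% or above, every replicate too, limit read from the data; inconclusive means no clear call, values can overlap the other calls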
MLL AF4-AF9 inh – blocks AF4 peptide binding to human AF9. 350,000 compounds, 0.47% hits. AlphaScreen, biotin-AF4 peptide binding to FLAG-AF9. inhibition, % at 10 µM;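 active means every replicate reaching a set inhibition limit, whatever the replicate mean, cut at about 25% in these data; inconclusive means mean inhibition reaches that limit but some replicates miss it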
Target sequence (P42568 whole entry, looked up): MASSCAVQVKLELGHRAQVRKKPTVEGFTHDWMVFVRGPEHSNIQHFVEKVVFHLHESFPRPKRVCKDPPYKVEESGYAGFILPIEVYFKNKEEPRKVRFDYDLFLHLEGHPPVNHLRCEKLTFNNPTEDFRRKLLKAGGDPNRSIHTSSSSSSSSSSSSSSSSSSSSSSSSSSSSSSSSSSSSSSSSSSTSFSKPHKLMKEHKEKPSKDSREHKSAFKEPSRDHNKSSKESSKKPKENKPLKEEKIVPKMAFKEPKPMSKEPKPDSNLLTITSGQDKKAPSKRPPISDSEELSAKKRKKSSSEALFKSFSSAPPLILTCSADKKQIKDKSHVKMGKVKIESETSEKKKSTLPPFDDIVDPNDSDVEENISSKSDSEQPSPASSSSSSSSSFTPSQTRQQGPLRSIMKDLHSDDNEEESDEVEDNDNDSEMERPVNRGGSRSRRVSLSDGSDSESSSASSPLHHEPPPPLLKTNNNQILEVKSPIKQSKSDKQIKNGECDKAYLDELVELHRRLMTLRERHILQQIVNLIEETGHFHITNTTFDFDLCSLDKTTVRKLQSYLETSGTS
Hits are given with their value; 0 = inactive; ? = inconclusive; - = no result given.

SMILES	esBAF inh	MITF TRPM1 HTS	SMARCA2 act	Wnt bcat act	FGF22 binding	MLL AF4-AF9 inh
COc1ccc(-c2cc(C(=O)N3CCN(c4ccccc4O)CC3)c3ccccc3n2)cc1OC	-	0	0	0	0	0
CC(NC(=O)c1ccccc1N)c1ccccc1 (stereo not drawn)	-	0	0	0	43	0
Cc1nnc(SCC(=O)N(C)C2CCCCC2)s1	-	0	0	0	44	0
Cc1cccc(Nc2nnc(SCC(=O)c3c(N)n(C4CC4)c(=O)[nH]c3=O)s2)c1	0	0	0	0	0	0
CC(=O)Nc1ccc(NC(=O)CSCc2ccccc2Cl)cc1	0	-	0	0	0	0
Cc1ccc(S(=O)(=O)Nc2ccc3c(c2)CC(=O)N([C@@H](C)CO)C[C@@H](C)[C@@H](CN(C)C(=O)Nc2ccc(C(F)(F)F)cc2)O3)cc1	0	-	-	-	0	0
Cc1noc(C)c1S(=O)(=O)Nc1ccc2c(c1)C(=O)N([C@@H](C)CO)C[C@H](C)[C@@H](CN(C)C(=O)NC1CCCCC1)O2	0	-	-	-	0	0
Cc1ccc(NC(=O)c2n[nH]c(=O)c3ccccc23)cc1S(=O)(=O)N1CCOCC1	-	0	0	0	43.0	0
COc1cc(C(=O)O/N=C2\C=CC(=O)C(C)=C2)cc(OC)c1OC	0	-	0	61	-	-
CC(=NNC(=O)CSc1nnc(-c2ccccc2)n1-c1ccccc1)c1ccc2ccccc2c1	-	-	0	-	-	-
COc1ccc2c(c1)[N+](C)(C)C(C)(C)C=C2C	0	0	0	0	43.2	0
O=C(Cc1ccc(Cl)cc1)NCC(=O)N1CCC2(CC1)NCCc1[nH]cnc12	0	-	0	0	43	0
O=C(NC(=S)Nc1ccc2c(c1)OCCO2)c1ccco1	0	?	0	?	0	0
COc1ccc(N2CCN(c3cc(C)c4cccc(C)c4n3)CC2)cc1	0	0	0	0	0	0
COc1ccccc1-c1cc2nc(NCCOc3ccccc3)ccn2n1	0	-	0	0	0	0
O=C(NN=C1CCN(Cc2ccccc2)CC1)c1ccccc1O	-	0	0	0	-	0
Cc1noc(C)c1NC(=O)N(C)C[C@@H]1Oc2ncc(C#CC3CC3)cc2C(=O)N([C@@H](C)CO)C[C@H]1C	52	-	-	-	0	0
C[C@@H]1CCCCO[C@H](CN(C)Cc2ccccc2)[C@@H](C)CN([C@@H](C)CO)C(=O)c2cc(NC(=O)CCC(F)(F)F)ccc2O1	0	-	-	-	0	0
O=C(NC1CCCCCC1)c1cc2c(=O)n3ccccc3nc2s1	45	91	0	0	0	0
COCC(=O)N1[C@@H]2c3ccc(/C=C/c4ccccc4)c(=O)n3C[C@H]1[C@H](CO)[C@H]2C(=O)N1CCOCC1	0	-	-	-	0	0
Cc1cc(C)n(-c2ccc(C(=O)NCCCN3CCOCC3)cc2)n1	0	0	0	0	43.8	0
COc1cc(CNc2ccc3[nH]c(=O)[nH]c3c2)ccc1OCc1ccc(Cl)cc1	55	-	0	0	0	0
N/C(=N\OC(=O)c1cc(-c2ccccc2)nc2ccccc12)c1ccccn1	-	0	0	0	43	0
O=C(COC(=O)c1cccc(N2C(=O)C3CC=CCC3C2=O)c1)c1ccccc1 (stereo not drawn)	0	0	0	0	0	0
O=C(Nc1ccc(NC(=O)C2CCCCC2)nc1)c1ccccn1	47	94	0	?	0	0
SMILES	esBAF inh	MITF TRPM1 HTS	SMARCA2 act	Wnt bcat act	FGF22 binding	MLL AF4-AF9 inh
CNC[C@H]1Oc2c(NS(=O)(=O)c3c(C)noc3C)cccc2C(=O)N([C@@H](C)CO)C[C@H]1C	0	-	-	-	0	0
COc1ccc(/C(O)=C2\C(=O)C(=O)N(CCN(C)C)C2c2cccc(OC)c2OC)cc1 (stereo not drawn)	0	0	9.6	0	-	-
CC(C)(C)c1csc(NC(=O)C2=COCCO2)n1	-	0	0	52.8	0	0
C[C@H]1CCCCO[C@H](CN(C)Cc2ccc3c(c2)OCO3)[C@@H](C)CN([C@@H](C)CO)C(=O)c2cc(NC(=O)CCCN(C)C)ccc2O1	0	-	-	-	0	0
C[C@H]1CN([C@@H](C)CO)C(=O)c2cccc(NS(=O)(=O)c3cn(C)cn3)c2O[C@@H]1CN(C)S(=O)(=O)c1cn(C)cn1	0	-	-	-	0	0
O=C(NC(=S)Nc1ccc2nc[nH]c2c1)c1ccccc1	55	102	0	0	0	0
O=c1cc(-c2cccc(F)c2)oc2ccccc12	51	0	0	0	0	0
CCOC(=O)c1cccc(N/C=C/C(=O)c2ccc(OC)c(OC)c2)c1	52.6	0	0	-	-	-
CCOC(=O)C(=O)Cc1cccnn1	0	0	0	0	43	0
O=C(c1cc2c(s1)-c1ccccc1OC2)N1CCN(c2ccccc2)CC1	0	0	0	0	0	0
COc1ccc2c3c(n(C)c2c1)[C@H](CO)N(C(=O)c1ccncc1)CC31CN(C)C1	-	-	-	-	0	0
